# Assay results from PubChem BioAssay AID588727 (Southern Research Specialized Biocontainment Screening …, 2011).
# Screen size: about 350,000 compounds; about 450 (0.13%) were called active. The rule behind the calls is not given here. A selection follows. Entries with a potency or affinity are not part of this list.
# Assay: inhibitors of VEEV TC-83 cytopathic effect, confirmation, Vero cells (AID 588727)
# Settings: VEEV TC-83 cytopathic effect inhibition, at 20 µM; stronger effect = higher value unless noted
Structure (SMILES),inhibition,outcome
CCN(CC)CCNC(=O)c1cc2c(=O)n(CC)c3ccccc3c2s1,8.46% (inactive),–
CC1(C)NC(=O)N(CC(O)CN2CCOCC2)C1=O (stereo not drawn),1.64% (inactive),–
Cc1cc(NC(=O)COc2ccccc2C)ccc1NC(=O)c1ccco1,2.11% (inactive),–
COc1ccc(S(=O)(=O)N(C)c2ccc(C(=O)Nc3cccnc3)cc2)cc1,8.16% (inactive),–
C=C1CC2C(=O)N(Cc3cc(OC)ccc3OC)C(C(=O)OCC)(C(=O)OCC)C1N2C(=O)OC(C)(C)C (stereo not drawn),inactive,–
CCN1C/C(=C/c2ccc(OC)c(O)c2)C(=O)/C(=C/c2ccc(OC)c(O)c2)C1,inactive,–
COc1ccc(/C=C2\CN(Cc3ccccc3)C/C(=C\c3ccc(OC)cc3OC)C2=O)c(OC)c1,6.18% (inactive),–
Cc1cc(C)cc(-n2ncc3c2CCCC3NC(=O)CCCn2cncn2)c1 (stereo not drawn),0.41% (inactive),–
COc1ccccc1C1CCCN1Cc1nc(-c2cc3c(cc2Cl)OCO3)oc1C (stereo not drawn),3.15% (inactive),–
CCOc1ccccc1-c1nc(CN2CCCC2c2nccs2)c(C)o1 (stereo not drawn),8.27% (inactive),–
COc1ccc(OC)c(S(=O)(=O)NCCS(=O)(=O)N2CCN(c3ccccc3)CC2)c1,0.7% (inactive),–
Cc1nc2ccccc2c(=O)n1NC(=O)/C=C/c1ccc(Br)cc1,inactive,–
Cc1c(NC(=O)Nc2ccccc2)c(=O)n(-c2ccccc2)n1C,inactive,–
O=C(NC1CCCCC1)c1cc2ccccc2cc1O,inactive,–
O=C(NNC(=O)c1ccc2ccccc2c1O)NC1CCCCC1,2.22% (inactive),–
O=S(=O)(c1cccc2nsnc12)N1CCc2ccccc21,inactive,–
Cc1nnc(N2CCCC(C(=O)NCc3cccc(F)c3)C2)c2nn(-c3ccccc3)c(C)c12 (stereo not drawn),7.4% (inactive),–
Cc1ccc(CNc2nc(N)c([N+](=O)[O-])c(NCCO)n2)cc1,5.11% (inactive),–
O=c1c2sccc2nc(SCc2cc(=O)n3cc(Cl)ccc3n2)n1-c1ccc(F)cc1,"6.28% [measured here: 10K pilot screen inhibition, stronger effect = higher value]",inactive
Cc1c(C(=O)NCc2cccs2)oc2ccccc12,1.87% (inactive),–
Cn1c(C(=O)NCc2cccs2)cc2c(=O)n(C)c3ccccc3c21,0.66% (inactive),–

Structure (SMILES),inhibition,outcome
CCOc1ccccc1CNC(=O)c1cc2occc2n1C,3.56% (inactive),–
Cc1ccc(CNC(=O)c2cc3c(=O)n(C)c4ccccc4c3n2C)cc1,0.2% (inactive),–
COc1cccc(CNC(=O)c2cc3oc4ccccc4c3n2C)c1OC,55% (inactive),–
Cn1c(C(=O)NCC2CCCO2)cc2oc3ccccc3c21 (stereo not drawn),6.64% (inactive),–
Cc1ccc2c(c1)cc(C(=O)N[C@@H](Cc1ccccc1)C(=O)O)n2C,inactive,–
COCCNC(=O)c1cc2oc3ccccc3c2n1C,3.48% (inactive),–
CC(C)CCC(=O)N1CCC(N2CCC(C(=O)NCc3ccccn3)CC2)CC1,0.93% (inactive),–
CC(C)(C)n1nc2c(c1NC(=O)c1ccc(F)c(F)c1)CS(=O)(=O)C2,0.7% (inactive),–
O=C(C1CC(=O)N(c2ccc(F)cc2)C1)N1CCCCCC1 (stereo not drawn),inactive,–
O=C1c2cccnc2C(=O)N1CO,0.3% (inactive),–
CC(C)(C)C1CCc2c(sc3c2C(=O)NC(c2ccco2)N3)C1 (stereo not drawn),0.21% (inactive),–
CCC(=O)Nc1cc(C(=O)O)ccc1Sc1ccccc1,0.44% (inactive),–
Cn1cc(CCC(=O)NCc2cccc(Cl)c2)c2ccccc21,0.85% (inactive),–
O=C(COC(=O)c1ccc(Cl)cc1[N+](=O)[O-])NCc1ccco1,0.06% (inactive),–
Cc1ccc(S(=O)(=O)Nc2ccc(C(=O)NCCCn3ccnc3)cc2)cc1[N+](=O)[O-],0.22% (inactive),–
COc1ccc(COC(=O)c2cccc(S(=O)(=O)N3CCN(C(C)=O)CC3)c2)cc1F,1.43% (inactive),–
CC(=O)OC1CCC2(C)C3CCC4(C)C(C(C)=O)CCC4C3CC3OC32C1 (stereo not drawn),4.89% (inactive),–
CC(=O)OC1CC[C@]2(C#N)[C@H]3CC[C@]4(C)[C@H](C5C=CC(=O)O5)CCC4(O)C3CCC2(O)C1 (stereo partly drawn),21.3% (inactive),–
CC(=O)OC1CC2(O)C3CCC4CC(O)CCC4(C)C3CCC2(C)C1C1=CC(=O)OC1 (stereo not drawn),24.4% (inactive),–
CC12CC[C@H]3[C@@H](CCC4(O)C[C@H](O)CCC34/C=N/NC(=O)Cc3ccccc3)C1(O)CCC2C1=CC(=O)OC1 (stereo partly drawn),1.62% (inactive),–
CC12CC[C@H]3[C@@H](CCC4(O)C[C@H](O)CCC34/C=N/NC(=O)c3ccccc3F)C1(O)CCC2C1=CC(=O)OC1 (stereo partly drawn),8.49% (inactive),–

Structure (SMILES),inhibition,outcome
C[C@]12CCC3C(CC[C@@H]4C[C@@H](O)CC[C@]34C)C1CC[C@@H]2O (stereo partly drawn),1.93% (inactive),–
C[C@]12CCC3C(CC[C@H]4C[C@H](O)CC[C@]34C)C1CC(=O)[C@@H]2O (stereo partly drawn),2.26% (inactive),–
CC(C)c1ccc(NC(=O)CN2C(=O)NC3(CCCC3)C2=O)cc1,inactive,–
CCOC(=O)C1CCCN(C(=O)c2cc3cc4ccc(OC)cc4nc3o2)C1 (stereo not drawn),1.72% (inactive),–
Cc1ccc(N2C(=O)N3[C@H]4c5ccccc5OC[C@@H]4[C@@H](c4ccccc4)[C@@]3(C)C2=O)cc1,0.66% (inactive),–
CN(CC(=O)Nc1cccc(F)c1)C(=O)CCc1nc2cc(S(=O)(=O)N3CCOCC3)ccc2n1C,0.55% (inactive),–
CC(C)Oc1ccc(CSc2nnc3n(C)c(=O)c4c5c(sc4n23)CCCC5)cc1,inactive,–
CCCCNC(=O)COC(=O)c1ccc(SC)cc1OC,2.58% (inactive),–
CC(=O)Nc1ccc(S(=O)(=O)N2CCC(NC(=O)C(Cc3cccc(F)c3)NC(C)=O)CC2)cc1 (stereo not drawn),0.28% (inactive),–
CC(=O)[C@@]1(O)CCC2C3CC[C@H]4C[C@@H](O)CC[C@]4(C)C3CC[C@@]21C (stereo partly drawn),6.31% (inactive),–
CC(=O)O[C@@H]1CC[C@]2(C)C3CC[C@@]4(C)C(C[C@@H](O)[C@@H]4O)C3[C@@H](OC(C)=O)C[C@H]2C1 (stereo partly drawn),0.36% (inactive),–
CC12CC[C@H]3[C@@H](CCC4(O)C[C@H](O)CCC34/C=N/NC(=O)c3ccc(O)cc3)C1(O)CCC2C1=CC(=O)OC1 (stereo partly drawn),0.73% (inactive),–
C[C@H]1CC[C@@H]2[C@@H](C)[C@H]3[C@H](C[C@H]4[C@@H]5CC=C6C[C@@H](O[C@@H]7O[C@H](CO)[C@H](O)[C@H](O[C@@H]8O[C@H](CO)[C@@H](O)[C@H](O)[C@H]8O)[C@H]7O[C@@H]7O[C@@H](C)[C@H](O)[C@@H](O)[C@H]7O)CC[C@]6(C)[C@H]5CC[C@]34C)N2C1,inactive,–
COc1cc(C(=O)N/N=C/C23CC[C@@H](O)CC2(O)CC[C@@H]2[C@@H]3CCC3(C)C(C4=CC(=O)OC4)CCC23O)ccc1O (stereo partly drawn),7% (inactive),–
C[C@]12CCC3C(CCC4=CC(O)CC[C@@]43/C=N/O)C1(O)CCC2C1=CC(=O)OC1 (stereo partly drawn),27.9% (inactive),–
COc1ccc(C(=O)N/N=C/C23CC[C@@H](O)CC2(O)CC[C@@H]2[C@@H]3CCC3(C)C(C4=CC(=O)OC4)CCC23O)cc1 (stereo partly drawn),42.5% (inactive),–
CCOc1ccc(N2CC(C(=O)Nc3cccc(C(=O)NC4CC4)c3)CC2=O)cc1 (stereo not drawn),1.22% (inactive),–
Cc1ccccc1OCC(=O)Nc1ccc(N2CCOCC2)cc1N1CCOCC1,6.68% (inactive),–
COc1ccc(C2(C)NC(=O)NC2=O)cc1OC (stereo not drawn),inactive,–
COc1ccc(OC(C)c2ccc(C#N)c(=O)[nH]2)cc1 (stereo not drawn),1% (inactive),–
Cc1cc(=O)[nH]c(SCn2nnc3ccccc3c2=O)n1,0.62% (inactive),–

Structure (SMILES),inhibition,outcome
COc1ccc(S(=O)(=O)c2c(O)c3ccc(C(=O)Nc4ccccc4Cl)cc3[nH]c2=O)cc1,0.45% (inactive),–
O=C1COc2ccc(C(=O)COC(=O)c3ccc(S(=O)(=O)C(F)F)cc3)cc2N1,3.01% (inactive),–
COc1cc(/C=N/NC2=NS(=O)(=O)c3ccccc32)cc(OC)c1OC,0.18% (inactive),–
C[C@]12CC[C@H]3[C@@H](CC[C@]4(O)C[C@@H](O)CC[C@]34C=O)[C@@]1(O)CC[C@@H]2C1=CC(=O)OC1,24.6% (inactive),–
CC12CC[C@H]3[C@@H](CCC4(O)C[C@H](O)CCC34/C=N/NC(=O)c3ccccc3Cl)C1(O)CCC2C1=CC(=O)OC1 (stereo partly drawn),2.51% (inactive),–
Fc1ccc(-c2nnc(Cc3ccc(Cl)cc3)o2)cc1,inactive,–
Cc1ccc(OCCSc2nc(N)cc(N)n2)cc1,3.61% (inactive),–
O=C(c1ccc(F)cc1)c1ccc(-c2ccc(F)cc2)nc1,1.5% (inactive),–
COc1ccc(Cl)c2sc(N(CCN(C)C)C(=O)c3ccc4c(c3)OCCO4)nc12,3.95% (inactive),–
Cc1cc(C)c2nc(N(CCCN(C)C)C(=O)c3ccc4c(c3)OCCO4)sc2c1,11.7% (inactive),–
CN(Cc1ccccc1)C(=O)CN(C)S(=O)(=O)c1ccc(F)cc1,0.12% (inactive),–
COc1ccc2cc(-c3cc(C(=O)OCC(=O)Nc4c(C)n(C)n(-c5ccccc5)c4=O)c4ccccc4n3)ccc2c1,inactive,–
Cc1c(NC(=O)COC(=O)c2cc(-c3cccc4ccccc34)nc3ccccc23)c(=O)n(-c2ccccc2)n1C,2.81% (inactive),–
CC(C)[C@H](NC(=O)C1CC(=O)N(c2ccc3c(c2)OCCO3)C1)C(=O)NC1CCCC1 (stereo partly drawn),3.54% (inactive),–
O=C(CSc1nnc(-c2ccccc2Br)o1)N1CCOCC1,0.96% (inactive),–
Cc1ccccc1N1C(=O)C(Cc2ccc(F)cc2)S/C1=C(\C#N)C(N)=O (stereo not drawn),0.67% (inactive),–
Cc1ccc(CC2SC(=O)NC2=O)cc1Cl (stereo not drawn),4.25% (inactive),–
Nc1ccc(CC2SC(=O)NC2=O)cc1 (stereo not drawn),0.36% (inactive),–
O=C1NC(=O)C(Cc2cccc(Oc3ccccc3)c2)S1 (stereo not drawn),0.8% (inactive),–
